Screening data from PubChem BioAssay.
Shown are actives, neighbours in structure and some others; about 10% of the full set was active somewhere.
L3MBTL1 inh: blocks human L3MBTL1; AlphaScreen L3MBTL1–H3K9me1 peptide binding; Potency, µM (top dose mostly 57.1 µM), actives largely listed as inhibitors; actives 0.66% (n = 230,000); AID 485360; further: nearly all actives have a fitted effect of over 60% in size
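Read-out is AlphaScreen signal from streptavidin donor and nickel chelate acceptor beads (10 ug/mL final each) bridging L3MBTL1 (50 nM) and biotinylated K9-monomethylated H3(1-15) peptide (75 nM), after 30 min compound exposure at room temperature.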
G9a block: blocks human histone lysine methyltransferase G9a. Q96KQ7. G9a H3K9 monomethylation, AlphaScreen, 2 h. Potency, µM (doses to about 102 µM), actives largely listed as inhibitors. actives 8.8% (n = 350,000). AID 504332; further: nearly all actives have a fitted effect of over 75% in size
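Enzyme 20 nM + cpd, 15 min RT; add b-H3K9 pep 500 nM / SAM 20 uM; 2 h RT; anti-H3K9me1 Ab 0.5 ug/mL + SA donor / anti-rabbit acceptor beads 20 ug/mL each, 10 min; AlphaScreen read.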
BAZ2B inh: BAZ2B (human) inhibition. AlphaScreen BAZ2B-H3K14Ac peptide displacement. Potency, µM (top dose mostly 114 µM), hits mostly inhibitors. actives 4.4% (n = 360,000); further: nearly all actives have a fitted effect of over 60% in size
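Inhibition is scored as reduced AlphaScreen emission. The BAZ2B/b-H3(5-23)K14Ac complex (50 nM each) in PBS pH 7.4, 0.01% Tween-20 meets compound (up to 110 uM) for 30 min at RT before bead addition.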
JMJD2A Tudor: inhibitors of human JMJD2A Tudor domain. O75164. Potency, µM (top dose mostly 114 µM), actives largely listed as inhibitors. AlphaScreen JMJD2A-Tudor / H3K4me3 peptide binding. AID 504339. actives 4.4% (n = 390,000); further: nearly all actives have a fitted effect of over 50% in size
HP1b chromo inh: blocks HP1-beta chromodomain binding to methylated histone tails; P83916; AlphaScreen HP1-beta / biotin-H3K9me3 peptide binding; Potency, µM (series often up to 114 µM), actives largely listed as inhibitors; actives 0.56% (n = 390,000); AID 540317; further: nearly all actives have a fitted effect of over 70% in size
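Compound inhibition of the preformed complex between 50 nM HP1-beta and 50 nM biotinylated H3K9me3 peptide was read by AlphaScreen. Buffer was PBS pH 7.4 with 0.01% Tween-20. Incubations ran 30 min at room temperature, with 10 ug/mL donor/acceptor beads.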
GLS inhibitor: glutaminase GLS (human) inhibition; GLS enzymatic activity, qHTS titration; Potency, µM (titrated, usually from 45.5 µM), most hits filed as inhibitors; actives 0.21% (n = 410,000); AID 624170
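Human kidney-isoform GLS in 45 mM KH2PO4 pH 8.2, 0.02% Tween-20, with compound, started with 1mM L-Glutamine (added stock). Glutamate oxidase/HRP/Amplex red coupled fluorescence read at start and after 30 min at RT.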
Numbers stand for hits; 0 = inactive; ? = inconclusive; - = no result shown; ! = not active in a repeat; [ ] = dose if it differs, or a comment. The call rests on the fitted dose curve; in most records, active means well fitted curve in the direction sought with a large enough effect; inconclusive means small, poorly fitted or top-dose-only effect, or another doubt; inactive means no such curve, though single readings can be large; an effect the other way counts as inactive or inconclusive.

SMILES	L3MBTL1 inh	G9a block	BAZ2B inh	JMJD2A Tudor	HP1b chromo inh	GLS inhibitor
CCOC(=O)[C@H]1[C@H]2COc3ccc(Br)cc3[C@@H]2N2C(=O)CN(Cc3ccc(Cl)cc3)C(=O)[C@@]12C	0	-	-	0	0	0
CCOc1ccc(CNc2cc(C)nc3nc(-c4cccc(C)c4)nn23)cc1OC	-	0	0	0	0	0
O=C(NC(c1ccccc1)c1cc(Cl)c2cccnc2c1O)c1cccnc1 (stereo not given)	0	0	0	-	-	-
Cc1cccc(N2CCN(c3ccc4cc(S(=O)(=O)N5CCC(C)CC5)ccc4n3)CC2C)c1 (stereo not given)	-	0	0	0	0	0
CCCc1cc(=O)[nH]c(SCC(=O)N2N=C(c3ccc(Cl)cc3)CC2c2ccco2)n1 (stereo not given)	0	?	0	0	0	0
CCCOc1ccc(C2c3c(oc4ccccc4c3=O)C(=O)N2CCN(CC)CC)cc1OC (stereo not given)	0	50µM	0	0	0	0
CCOC(=O)c1ccccc1NC(=O)c1ccc2nc[nH]c2c1	-	0	0	0	0	0
Cc1cc(S(=O)(=O)N2CCCC(N(C)CCc3ccccn3)C2)c(C)s1 (stereo not given)	-	50.1µM	0	-	-	-
Cc1nc2ccc(S(=O)(=O)NC(C(=O)NCc3ccc(Cl)cc3)C(C)C)cc2s1 (stereo not given)	-	0	0	0	0	0
O=C(CCc1cn(Cc2ccccc2F)c2ccccc12)NCc1ccc(Cl)cc1	-	0	0	0	0	0
Cc1ccc(NC(=O)c2ccc(COc3ccccc3Cl)o2)cc1	-	0	0	0	0	0
CC(Sc1ccccc1)C(=O)Nc1ccc(N2CCOCC2)cc1 (stereo not given)	-	0	0	0	0	0
COc1ccc(N/C(C)=C/C(=O)c2ccccc2)cc1	0	?	?	?	?	0
Cc1cccn2c(=O)cc(COc3ccc(NC(=O)C(C)C)cc3)nc12	-	0	0	0	0	0
COc1ccc2c(c1)c1c(c(=O)n(-c3cc(Cl)ccc3C)c(=O)n1CC(=O)N1CCCC1)n2C	-	?	0	0	0	0
[O-]/C(=C(\C(=S)Nc1ccc(Cl)cc1)[n+]1ccccc1)c1ccc(OC(F)F)cc1	0	11.2µM	?	?	0	0
COc1ccc(-n2c(O)c(/C=N/NS(=O)(=O)c3cc(C)ccc3C)c3ccccc3c2=O)cc1OC	0	?	45µM	50µM	0	0
S=c1[nH]nc(C2CCCCC2)n1/N=C/C(Cl)=C\c1ccccc1	0	25.1µM	0	?	0	0
O=C(OCc1ccco1)c1ccc2c(c1)N(Cc1cccc(F)c1)C(=O)c1ccccc1S2	-	0	0	0	0	0
S=c1nc(COc2ccccc2)[nH]c2ccccc12	-	18µM	0	0	0	0
O=C(NCCCc1cnc[nH]1)NCCCN(Cc1ccc(Cl)c(Cl)c1)c1ccc(Br)cn1	-	-	-	50µM	-	-
CC1SC(=S)N(c2ccc(N(C)C)cc2)C1=O (stereo not given)	-	45µM	?	?	0	0
Cn1ccc(C(=O)Nc2sc3c(c2C(N)=O)CCCCC3)n1	-	22µM	0	0	0	0
CN1CCN(c2ncc3nc(-c4cc(F)cc(F)c4)c(=O)n(CCC#N)c3n2)CC1	-	0[0.501 µM]	-	-	-	-
COc1ccc(-c2ncc3ccccn23)cc1OC	0	14µM	32µM	3.5µM	?	0
SMILES	L3MBTL1 inh	G9a block	BAZ2B inh	JMJD2A Tudor	HP1b chromo inh	GLS inhibitor
CC[C@H](C)[C@@H]1NC(=O)c2cc([N+](=O)[O-])cc(F)c2OCC[C@@H](C(N)=O)NC(=O)[C@H](CCCCN)NC1=O	0	?	0	0	0	0
CCOc1ccc(NC(=O)CCSc2nc(-c3ccc4c(c3)OCO4)cc(C(F)(F)F)n2)cc1	-	0	0	0	0	0
CCOc1ccccc1NC(=O)CSc1nnc(CC)c(CC)n1	-	0	0	0	0	0
CN1CCCCc2c1nc1c(c2N)CCCC1	0	?	?	1.8µM	?	0
O=C(CSc1ncccn1)N1CCN(S(=O)(=O)c2ccccc2)CC1	-	?	0	0	0	0
CCN(CC)c1ccc(C(=C2C=CC(=[N+](CC)CC)C=C2)c2ccc(S(=O)(=O)O)cc2S(=O)(=O)[O-])cc1	-	-	-	?	22µM	0
COc1ccc(N2C(=O)C(Cl)=C(Oc3cccc(OC)c3)C2=O)cc1	0	6.3µM	45µM	?	?	?
CCOc1ccc(NC(=O)Cn2cc(C(=O)c3ccc(CC)cc3)c(=O)c3cc(C)ccc32)cc1	-	?	?	0	0	0
Cc1cc(C(=O)CSc2ncccn2)c(C)n1Cc1ccco1	0	45µM	0	0	0	0
Cc1ccc(N2CC(C(=O)Nc3nnc(SCC(=O)N4CCOCC4)s3)CC2=O)cc1 (stereo not given)	-	44.7µM	0	0	0	0
COc1cc(Cl)c(S(=O)(=O)NCCc2c(C)[nH]c3c(C)cccc23)cc1Cl	-	0	32µM	50µM	0	0
Cc1nn(-c2ccc(Cl)cc2)c2[nH]c(CCl)cc(=O)c12	-	?	0	79µM	0	0
COC(=O)c1ccc2c(=O)[nH]c(CSc3nc(-c4ccc(F)cc4)cs3)nc2c1	0	?	0	0	0	0
COc1ccc(-c2noc(CCC(=O)NCc3cccnc3)n2)cc1OC	0	71µM	0	0	0	0
C#CCOCCOCCOCCNc1nc(N2CCN(C(=O)[C@H](CCC(=O)O)n3cc(C(N)CO)nn3)CC2)nc(N2CCN(C(=O)[C@H](CCC(=O)O)n3cc(C(N)CO)nn3)CC2)n1 (stereo not given in full)	-	?	14µM	-	-	-
CC(C)c1ccc(NC(=O)C2Cc3ccccc3N2C(=O)c2ccccc2)cc1 (stereo not given)	-	0	0	0	0	0
CCC(C(=O)NC1CCCC1)N(C(=O)Cn1nnc(-c2ccc(C)o2)n1)C(C)(C)C (stereo not given)	0	32µM	0	0	0	0
COc1ccc(NC(=O)Nc2c(SC)nsc2SC)cc1	0	40µM	0	0[11.4 µM]	0	0
COc1ccc(OC)c(NS(=O)(=O)Cc2ccccc2)c1	0	35µM	?	-	-	-
CCc1cc(C(=O)Nc2cc(S(=O)(=O)N(CC)CC)ccc2N2CCOCC2)sc1C	0	40µM	0	0	0	0
CC(=O)NCCNc1nc(-c2ccccc2C)nc2ccccc12	-	0[0.501 µM]	-	-	-	-
O=C(CSc1nnnn1-c1ccccc1)c1ccc(O)cc1O	0	0	0	0	0	0
O=C(O)c1ncc(Cl)c(Cl)c1Cl	0	50µM	0	50µM!	0	0
CCOc1ccc(CNS(=O)(=O)c2ccc(-c3cc(C(F)(F)F)on3)s2)cc1	-	0	0	0	0	0
COc1ccc(-c2nc3cnc(OC)nc3n(Cc3cccs3)c2=O)cc1	-	0[12.7 µM]	-	-	-	-
O=C(N/N=C/c1sc2ccccc2c1O)c1ccccc1	0	?	?	?	0	0
O=C(CN1CCN(c2ncc(C(F)(F)F)cc2Cl)CC1)N1CCN(c2ncc(C(F)(F)F)cc2Cl)CC1	-	50µM	0	0	0	0
O=C(O)c1ccc(Cn2cc(/C=C\[N+](=O)[O-])c3ccccc32)o1	0	39.8µM	?	0	0	0
